These results are taken from paper PMC11062922 (Nature Chemical Biology, 2023).

Read-outs that look alike come from different tables or passages of the source.

The subject of one test is CDKL5. Set-up: species or system human, MV4-11 + K-562 + COLO205 + SK-N-BE2 + OVCAR-8. Particulars: read-out: apparent Kd, n = 1.
A further test concerns MTHFD1. More on the design: species or system human, MV4-11 + K-562 + COLO205 + SK-N-BE2 + OVCAR-8. Particulars: read-out: apparent Kd; compound concentrations:100 nM and 1000 nM (sheet 'Samples'); n = 1.
The subject of a further test is PLK1. More on the design: species or system human, MV4-11 + K-562 + COLO205 + SK-N-BE2 + OVCAR-8. To be noted: read-out: apparent Kd; compound concentrations: 100 nM and 1000 nM (sheet 'Samples'), CATDS: 0.37737970121019898; n = 1.
The test system of the next test is CIT. More on the design: species or system human, MV4-11 + K-562 + COLO205 + SK-N-BE2 + OVCAR-8. To be noted: read-out: apparent Kd; compound concentrations:100 nM and 1000 nM (sheet 'Samples'); n = 1.
The subject of a further test is CSNK1A1. More on the design: species or system human, MV4-11 + K-562 + COLO205 + SK-N-BE2 + OVCAR-8. To be noted: read-out: apparent Kd; compound concentrations:100 nM and 1000 nM (sheet 'Samples'); n = 1.
In another test the test system is CSNK1D. Set-up: species or system human, MV4-11 + K-562 + COLO205 + SK-N-BE2 + OVCAR-8. To be noted: read-out: apparent Kd; compound concentrations:100 nM and 1000 nM (sheet 'Samples'); n = 1.
For another test, the system named is CSNK1E. More on the design: species or system human, MV4-11 + K-562 + COLO205 + SK-N-BE2 + OVCAR-8. Particulars: read-out: apparent Kd; compound concentrations:100 nM and 1000 nM (sheet 'Samples'); n = 1.
A further test has as its system MAPK14. Set-up: species or system human, MV4-11 + K-562 + COLO205 + SK-N-BE2 + OVCAR-8. Particulars: read-out: apparent Kd, compound concentrations: 100 nM and 1000 nM (sheet 'Samples'), n = 1.
The subject of another test is MAPK9. Set-up: species or system human, MV4-11 + K-562 + COLO205 + SK-N-BE2 + OVCAR-8. To be noted: read-out: apparent Kd, n = 1.
The next test relates to MAPKAPK2. More on the design: species or system human, MV4-11 + K-562 + COLO205 + SK-N-BE2 + OVCAR-8. To be noted: read-out: apparent Kd, n = 1.
A further test concerns PIK3CD. More on the design: species or system human, MV4-11 + K-562 + COLO205 + SK-N-BE2 + OVCAR-8. Particulars: read-out: apparent Kd; compound concentrations:100 nM and 1000 nM (sheet 'Samples'); n = 1.
A further test concerns PKN3. More on the design: species or system human, MV4-11 + K-562 + COLO205 + SK-N-BE2 + OVCAR-8. Particulars: read-out: apparent Kd; compound concentrations:100 nM and 1000 nM (sheet 'Samples'); n = 1.
The test system of another test is PRKX. Set-up: species or system human, MV4-11 + K-562 + COLO205 + SK-N-BE2 + OVCAR-8. To be noted: read-out: apparent Kd; compound concentrations:100 nM and 1000 nM (sheet 'Samples'); n = 1.
A further test has as its system PSMC3. More on the design: species or system human, MV4-11 + K-562 + COLO205 + SK-N-BE2 + OVCAR-8. To be noted: read-out: apparent Kd; compound concentrations:100 nM and 1000 nM (sheet 'Samples'); n = 1.
For a further test, the system named is RIPK2. Set-up: species or system human, MV4-11 + K-562 + COLO205 + SK-N-BE2 + OVCAR-8. To be noted: read-out: apparent Kd; compound concentrations:100 nM and 1000 nM (sheet 'Samples'); n = 1.
The next test deals with SIK3. Set-up: species or system human, MV4-11 + K-562 + COLO205 + SK-N-BE2 + OVCAR-8. Particulars: read-out: apparent Kd; compound concentrations:100 nM and 1000 nM (sheet 'Samples'); n = 1.
A further test relates to TGFBR2. Set-up: species or system human, MV4-11 + K-562 + COLO205 + SK-N-BE2 + OVCAR-8. Particulars: read-out: apparent Kd; compound concentrations:100 nM and 1000 nM (sheet 'Samples'); n = 1.
The test system of a further test is CDK7. Set-up: species or system human, MV4-11 + K-562 + COLO205 + SK-N-BE2 + OVCAR-8. Particulars: read-out: apparent Kd; compound concentrations: 100 nM and 1000 nM (sheet 'Samples'), CATDS: 4.9338137384748702E-2; n = 1.
The subject of a further test is ERCC2. Set-up: species or system human, MV4-11 + K-562 + COLO205 + SK-N-BE2 + OVCAR-8. Particulars: read-out: apparent Kd; compound concentrations: 100 nM and 1000 nM (sheet 'Samples'), CATDS: 5.1368063894958502E-2; n = 1.
The test system of a further test is FER. More on the design: species or system human, MV4-11 + K-562 + COLO205 + SK-N-BE2 + OVCAR-8. To be noted: read-out: apparent Kd; compound concentrations: 100 nM and 1000 nM (sheet 'Samples'), CATDS: 5.6215291988472402E-2; n = 1.
In another test the test system is GAK. Set-up: species or system human, MV4-11 + K-562 + COLO205 + SK-N-BE2 + OVCAR-8. Particulars: read-out: apparent Kd; compound concentrations: 100 nM and 1000 nM (sheet 'Samples'), CATDS: 4.9289180471638903E-2; n = 1.
A further test deals with MAPK10. Set-up: species or system human, MV4-11 + K-562 + COLO205 + SK-N-BE2 + OVCAR-8. To be noted: read-out: apparent Kd; compound concentrations: 100 nM and 1000 nM (sheet 'Samples'), CATDS: 5.8204150926545503E-2; n = 1.
The next test relates to NLK. Set-up: species or system human, MV4-11 + K-562 + COLO205 + SK-N-BE2 + OVCAR-8. Particulars: read-out: apparent Kd; compound concentrations: 100 nM and 1000 nM (sheet 'Samples'), CATDS: 0.64871625608349803; n = 1.
For the next test, the system named is PAK4. Set-up: species or system human, MV4-11 + K-562 + COLO205 + SK-N-BE2 + OVCAR-8. Particulars: read-out: apparent Kd; compound concentrations: 100 nM and 1000 nM (sheet 'Samples'), CATDS: 5.1367607354333399E-2; n = 1.
A further test concerns PIP4K2C. Set-up: species or system human, MV4-11 + K-562 + COLO205 + SK-N-BE2 + OVCAR-8. To be noted: read-out: apparent Kd; compound concentrations: 100 nM and 1000 nM (sheet 'Samples'), CATDS: 6.1444231758823603E-2; n = 1.
The next test has as its system PTK2B. More on the design: species or system human, MV4-11 + K-562 + COLO205 + SK-N-BE2 + OVCAR-8. Particulars: read-out: apparent Kd; compound concentrations: 100 nM and 1000 nM (sheet 'Samples'), CATDS: 5.2093058874082297E-2; n = 1.
The target of another test is Q6ZSR9 (human, UniProt Q6ZSR9). More on the design: species or system MV4-11 + K-562 + COLO205 + SK-N-BE2 + OVCAR-8. To be noted: read-out: apparent Kd; compound concentrations: 100 nM and 1000 nM (sheet 'Samples'), CATDS: 4.2380052385305601E-2; n = 1.
For the next test, the system named is SIK2. More on the design: species or system human, MV4-11 + K-562 + COLO205 + SK-N-BE2 + OVCAR-8. Particulars: read-out: apparent Kd; compound concentrations: 100 nM and 1000 nM (sheet 'Samples'), CATDS: 4.6797026760186898E-2; n = 1.
Another test has as its system STK3. Set-up: species or system human, MV4-11 + K-562 + COLO205 + SK-N-BE2 + OVCAR-8. To be noted: read-out: apparent Kd; compound concentrations: 100 nM and 1000 nM (sheet 'Samples'), CATDS: 4.17809647402431E-2; n = 1.
A further test concerns STK4. Set-up: species or system human, MV4-11 + K-562 + COLO205 + SK-N-BE2 + OVCAR-8. To be noted: read-out: apparent Kd; compound concentrations: 100 nM and 1000 nM (sheet 'Samples'), CATDS: 4.6786088352923701E-2; n = 1.
For another test, the system named is TNK1. Set-up: species or system human, MV4-11 + K-562 + COLO205 + SK-N-BE2 + OVCAR-8. Particulars: read-out: apparent Kd; compound concentrations: 100 nM and 1000 nM (sheet 'Samples'), CATDS: 5.4278066670988299E-2; n = 1.
A further test relates to TNK2. Set-up: species or system human, MV4-11 + K-562 + COLO205 + SK-N-BE2 + OVCAR-8. Particulars: read-out: apparent Kd; compound concentrations: 100 nM and 1000 nM (sheet 'Samples'), CATDS: 7.0528629271619694E-2; n = 1.
A further test deals with PRKAG2. Set-up: species or system human, MV4-11 + K-562 + COLO205 + SK-N-BE2 + OVCAR-8. To be noted: read-out: apparent Kd; compound concentrations: 100 nM and 1000 nM (sheet 'Samples'), CATDS: 0.49360231247915698; n = 1.
Setting [1] is: compound concentrations:100 nM and 1000 nM (sheet 'Samples').

Sequence of Q6ZSR9 (Q6ZSR9 whole entry, looked up): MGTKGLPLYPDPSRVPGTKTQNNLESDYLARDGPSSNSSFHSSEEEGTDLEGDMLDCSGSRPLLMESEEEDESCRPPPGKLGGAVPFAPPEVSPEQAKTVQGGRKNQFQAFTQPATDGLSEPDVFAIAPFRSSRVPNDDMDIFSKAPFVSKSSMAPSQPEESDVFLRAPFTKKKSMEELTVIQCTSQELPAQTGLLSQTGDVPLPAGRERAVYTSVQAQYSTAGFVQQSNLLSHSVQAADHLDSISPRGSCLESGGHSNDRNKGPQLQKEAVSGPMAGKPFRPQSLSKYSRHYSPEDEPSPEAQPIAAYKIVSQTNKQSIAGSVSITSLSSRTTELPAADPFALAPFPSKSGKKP

For the compound `COc1cc2ncn(-c3cc(OCc4ccccc4C(F)(F)F)c(C(N)=O)s3)c2cc1OC` [GW843682X], the potency estimated from few doses with CDKL5 (setting [1]) was 2330 nM; in the test on MTHFD1, 1710 nM; in the test with PLK1, 1400 nM.

On to `Fc1ccc(-c2nc[nH]c2-c2ccncc2)cc1` [SB-217360], for which the potency estimated from few doses in the test on CIT is 926 nM; in the test with CSNK1A1, 98 nM; in the test with CSNK1D, 40.5 nM; in the test on CSNK1E, 623 nM; with MAPK14 (CATDS: 6.0932890746218903E-2), 445 nM; in the test on MAPK9 (setting [1]) it was 526 nM. Moreover, the potency estimated from few doses in the test on MAPKAPK2 (setting [1]) is 83.8 nM; with PIK3CD, 114 nM; with PKN3, 212 nM; with PRKX it was 77.5 nM; in the test with PSMC3, 1190 nM; in the test on RIPK2 it was 99.5 nM. Moreover, the potency estimated from few doses is 1440 nM with SIK3 and 1140 nM in the test with TGFBR2.

`Cl.Cn1c(=O)c(Oc2cccc(F)c2)cc2cnc(NC3CCOCC3)nc21` [RO3304774-001]: the potency estimated from few doses in the test on CDK7 was 1360 nM; in the test on ERCC2, 1240 nM; in the test on FER, 1010 nM; in the test with GAK, 1370 nM; in the test on MAPK10, 939 nM; with MAPK14 (CATDS: 6.3546758887955801E-2) it was 786 nM. Further, the potency estimated from few doses with MAPK9 (compound concentrations: 100 nM and 1000 nM (sheet 'Samples'), CATDS: 5.1291573819888199E-2) was 1240 nM; in the test with MAPKAPK2 (compound concentrations: 100 nM and 1000 nM (sheet 'Samples'), CATDS: 6.9359248510779001E-2), 665 nM; with NLK, 17.9 nM; in the test with PAK4, 1240 nM; with PIP4K2C, 840 nM; in the test on PTK2B, 1200 nM. Besides, the potency estimated from few doses with Q6ZSR9 is 2060 nM; in the test on SIK2, 1560 nM; with STK3 it was 2160 nM; in the test with STK4, 1560 nM; in the test on TNK1, 1090 nM; in the test with TNK2, 645 nM.

On to `COc1ccc(Nc2nccc(N3CCC(NC(=O)Nc4cc(C)ccc4C)C3)n2)cc1` (stereo not shown) [GSK1379741A], for which the potency estimated from few doses was 1860 nM in the test with CDKL5 (compound concentrations: 100 nM and 1000 nM (sheet 'Samples'), CATDS: 0.50656570893737995); 1960 nM in the test on PRKAG2.
